Screening data (PubChem)
Compounds with a hit are over-represented: about 2.6% of the library has one in this group of screens.
MCL1 BIM primary: disrupts human MCL1 binding to BIM-BH3 peptide; Q07820; GST-MCL1 / FITC-Bim-BH3 fluorescence polarization; inhibition, % at 10.9 µM; 0.68% of 320,000 active;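 active = inhibition above the mean inhibition of all tested compounds plus 3 SD, set per campaign, cut at about 40% in these data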;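 also: higher means more loss of mP so more displacement of Bim peptide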
Target sequence (Q07820 whole entry, looked up): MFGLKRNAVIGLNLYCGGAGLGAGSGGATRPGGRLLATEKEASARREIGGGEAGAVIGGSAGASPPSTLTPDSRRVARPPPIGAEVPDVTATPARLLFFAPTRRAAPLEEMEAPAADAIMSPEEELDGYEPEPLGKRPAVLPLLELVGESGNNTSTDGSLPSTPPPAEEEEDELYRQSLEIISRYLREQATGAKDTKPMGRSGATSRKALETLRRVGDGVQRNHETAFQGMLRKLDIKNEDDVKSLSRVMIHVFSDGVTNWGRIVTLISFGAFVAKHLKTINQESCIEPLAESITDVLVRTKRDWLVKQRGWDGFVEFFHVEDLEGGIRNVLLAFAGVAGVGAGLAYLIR
Mcl1 Bid PPI: disrupts binding of human Mcl-1 to Bid peptide. 0.97% of 220,000 active. inhibition, % at 21.7 µM. Q07820. TR-FRET Mcl-1/Bid-Dy647 peptide binding, 1536-well;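 active = compounds that cut the binding signal by more than half at the single screening dose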;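 also: His-tagged Mcl-1 with europium anti-His antibody binding Bid BH3 peptide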
Mcl-1 Bim block: inhibitors of Bim-Mcl-1 interaction, human; 0.1% of 190,000 active; Bead-based flow cytometry, Bim peptide-Mcl-1 binding; AID 1009; inhibition, % at 10 µM; in the data active = inhibition above about 40%
Mcl1-Noxa inh: disrupts binding of human Mcl-1 to Noxa peptide. Q07820. TR-FRET Mcl-1/Noxa peptide binding, 2 h. inhibition, % at 21.7 µM. 1.5% of 220,000 active. AID 1022;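 active = compounds that cut the protein-peptide binding signal by more than 50% relative to plate controls in a single-dose test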;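 also: His-tagged Mcl-1 with rhodamine Noxa BH3 peptide and terbium anti-His antibody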
14-3-3 Bad PPI: disrupts binding of bovine 14-3-3 zeta to phospho-Bad peptide. P63103. TR-FRET 14-3-3zeta/Dy647-pBad peptide displacement, 1 h. inhibition, % at 21.7 µM. 0.71% of 220,000 active;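 active = inhibition above about 70%, limit read from the data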
Target sequence (P63103 whole entry, looked up): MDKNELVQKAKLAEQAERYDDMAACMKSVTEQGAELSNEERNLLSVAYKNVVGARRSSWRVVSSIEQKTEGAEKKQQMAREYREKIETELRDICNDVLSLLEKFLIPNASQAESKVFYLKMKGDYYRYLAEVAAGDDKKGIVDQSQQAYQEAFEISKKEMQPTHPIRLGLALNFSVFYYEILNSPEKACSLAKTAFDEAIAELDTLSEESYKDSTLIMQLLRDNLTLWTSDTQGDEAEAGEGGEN
eIF4E 4G PPI: eIF4E/eIF4G interaction inhibition in translation initiation; inhibition, % at 21.7 µM; 0.37% of 220,000 active; AID 782; TR-FRET eIF4E-eIF4GI(517-606) binding, 2 h; P63073+Q04637;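 active = inhibition above about 30%, limit read from the data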
A number is an active result; 0 = inactive; - = no result given; [ ] = remark or other dose.

SMILES | MCL1 BIM primary | Mcl1 Bid PPI | Mcl-1 Bim block | Mcl1-Noxa inh | 14-3-3 Bad PPI | eIF4E 4G PPI
O=C1COc2ccc(S(=O)(=O)N3CCN(c4ccccc4F)CC3)cc2N1 | 0 | - | - | - | - | -
Cn1c(SCC(=O)Nc2ccc3nc(SCC(=O)N4CCCC4)sc3c2)nnc1-c1ccccc1 | 0 | 0 | 0 | 97.1 | 0 | 0
CC1(C)Cc2c(ccc3ccccc23)/C(=C/C(=O)N2CCCCC2)N1 | 0 | 0 | 42 | 0 | 71 | 0
Cc1cc2nc(-c3ccc(SCC(=O)Nc4ccc(S(=O)(=O)NC5CC5)cc4)nc3)[nH]c2cc1C | 0 | 0 | 0 | 0 | 0 | 0
Cc1cc(C(=O)NNC(=O)c2sccc2C)c(C)o1 | 0 | - | - | - | - | -
CCCCNC(=O)c1ccc(Cn2c(=S)[nH]c3c([nH]c4ccc(OC)cc43)c2=O)cc1 | 0 | 0 | 0 | 0 | 0 | 0
S=c1[nH]c(-c2ccccc2)cn1/N=C/c1cccnc1 | 0 | 0 | - | 0 | 0 | 96
COc1ccc(OC)c(Nc2nc(=O)c3cccnc3s2)c1 | - | 0 | 0 | 56 | 0 | 32
c1ccc2c(c1)oc1c(Nc3ccc(CN4CCOCC4)cc3)ncnc12 | 0 | 0 | 0 | 0 | 78.8 | 0
Cc1ccnc(N/C=C(\C#N)c2nc(-c3cccc(Br)c3)cs2)c1 | 0 | 73 | 0 | 61 | 0 | 0
O=C(NCC1CCCO1)c1ccc(Cn2c(=S)[nH]c3ccccc3c2=O)cc1 (configuration not stated) | 0 | 0 | 0 | 81.4 | 0 | 0
O=C(COC(=O)C1COc2ccccc2O1)NC(=O)NC1CCCC1 (configuration not stated) | 0 | 0 | 0 | 0 | 0 | 0
O=C(COC(=O)C1CC2C=CC1C2)NCc1ccco1 (configuration not stated) | 0 | 0 | 0 | 66 | 0 | 0
Cc1occc1C(=O)NNC(=O)Nc1ccc([N+](=O)[O-])cc1 | 0 | 82.1 | 0 | 0 | 0 | 0
CSc1nc(NCc2ccco2)c2c3c(sc2n1)CN(C)CC3 | 0 | 0 | 0 | 57 | 0 | 0
Nc1ncccc1C(=O)OCC(=O)NC1CCCCCC1 | 0 | - | - | - | - | -
CCCCn1c(NC(=O)c2ccccc2)c(C#N)c2nc3ccccc3nc21 | - | 85 | 0 | 67 | 0 | 0
Oc1ccccc1Nc1ncnc2c1oc1ccccc12 | 0 | 0 | 0 | 0 | 73.5 | 0
NC(=NCCc1c[nH]c2ccccc12)NC(=O)c1ccc(F)cc1 | 0 | 0 | - | 0 | 0 | 0
Cc1ccc(Oc2ccc3c(c2)C(=O)N(c2ccc(S(=O)(=O)Nc4nccs4)cc2)C3=O)cc1 | 0 | 0 | 0 | 0 | 0 | 0
CCOc1ccc(N2C(=O)/C(=C\c3ccc(O)c(OC)c3)S(=O)(=O)C2c2cccc([N+](=O)[O-])c2)cc1 (configuration not stated) | 0 | 0 | 0 | 71.5 | 0 | 0
Cc1ccc(-c2cnc(-c3ccccc3C(=O)O)o2)cc1 | 0 | - | - | - | - | -
CN1CCN(C(=O)C2=C[C@H](c3ccccc3)C[C@H](OCc3ccc(CO)cc3)O2)CC1 | 0 | 0 | 0 | 0 | 0 | 0
O=C(COc1ccc(C(=O)NCC2CCCO2)cc1)Nc1cccc(C(F)(F)F)c1 (configuration not stated) | 0 | - | - | - | - | -
CCCCn1c(-c2ccc(Cl)cc2)nc2c(=O)n(C)c(=O)[nH]c21 | - | 0 | 0 | 76 | 0 | 0
SMILES | MCL1 BIM primary | Mcl1 Bid PPI | Mcl-1 Bim block | Mcl1-Noxa inh | 14-3-3 Bad PPI | eIF4E 4G PPI
CC1CCCCC1NCC(=O)Nc1ccccc1-c1ccccc1 (configuration not stated) | 0 | 0 | 0 | 0 | 70.9 | 0
COc1ccc(NS(=O)(=O)c2ccc(N3CCCC3)c(NC(=S)Nc3cccc(S(=O)(=O)N(C)C)c3)c2)cc1 | 0 | 0 | 0 | 62.2 | 0 | 0
O=C(Oc1c(Br)cc(C(=S)N2CCOCC2)cc1Br)c1ccc(Cl)cc1 | 0 | 0 | 0 | 0 | 0 | 48.9
O=[N+]([O-])c1c(NCCO)cc(N2CCCCCC2)c2nonc12 | 0 | - | - | - | - | -
CCN(CC)c1cc(CS(=O)c2ccccc2)nc(-c2ccccc2)n1 (configuration not stated) | 0 | - | - | - | - | -
c1ccc(-c2nc(NCc3ccco3)c3oc4ccccc4c3n2)cc1 | 0 | 0 | 0 | 0 | 73 | 0
COc1cccc(-n2c(SCC(=O)O)nnc2-c2cccnc2)c1 | 0 | 0 | 0 | 0 | 88 | 0
O=C(CN1C(=O)NC2(CCCCC2)C1=O)Nc1ccc(F)cc1 | 0 | 0 | 0 | 0 | 0 | 0
O=C(O)c1ccccc1N/N=C\c1ccnc2ccccc12 | 0 | 0 | 0 | 0 | 78.0 | 0
CC(CCC(=O)Nc1nncs1)C(=O)O (configuration not stated) | 0 | 86 | 0 | 0 | 0 | 0
Cc1c(C(=O)OCC(C)C)[nH]c2c1C(=O)CC(c1ccco1)C2 (configuration not stated) | 0 | 0 | 0 | 0 | 0 | 0
COc1ccc(N2CCC(CNS(=O)(=O)c3cccc(C(F)(F)F)c3)C2)cc1 (configuration not stated) | 0 | 0 | 0 | 80 | 0 | 0
Cc1c(NC(=O)Oc2ccccc2)sc(=S)n1C | 0 | 0 | 0 | 0 | 0 | 0
CC(C)(C)c1ccc(-c2nnc(SCC(=O)c3ccc4c(c3)OCCO4)o2)cc1 | 0 | 0 | 0 | 0 | 87.1 | 0
COc1cccc(CN2CCN(Cc3nc(C(C)C)cs3)CC2CCO)c1 (configuration not stated) | 0 | 0 | 0 | 0 | 0 | 0
Cc1c(C(=O)N2CCN(c3ncccn3)CC2)oc2ccc(Cl)cc12 | 0 | - | - | - | - | -
CCO[C@H]1OC(C(N)=O)=C[C@@H](c2ccccc2)[C@@H]1CCCO | 0 | 51.2 | 0 | 0 | 0 | 0
CCc1ccc2nc(NC(=O)c3ccc(N4C(=O)CCC4=O)cc3)sc2c1 | 0 | 0 | - | 0 | 0 | 0
Cc1ccc(S(=O)(=O)N(C)CC(=O)N2CCCCCC2)cc1 | 0 | - | - | - | - | -
COC(=O)c1ccc2c(=O)n(C3CCCCC3)c(SCC#N)nc2c1 | 0 | 0 | 0 | 0 | 74 | 0
C[C@@H](C(=O)NCc1ccccc1)[C@@H]1C[C@@]1(C)[C@@H](NC(=O)OCc1ccccc1)c1ccccc1 | 0 | 0 | 0 | 0 | 0 | 0
CN(C)c1ncc(/C=C2/C(=O)NC(=S)N(C3CCCCC3)C2=O)cn1 | - | 0 | 0 | 61 | 0 | 0
Cc1ccc(NC(=O)COCC(=O)Nc2ccc(F)cc2)cc1 | 0 | - | - | - | - | -
COc1ccc(OCC(O)CNS(=O)(=O)c2cccc(Cl)c2)cc1 (configuration not stated) | 0 | 0 | - | 0 | 0 | 0
